Source: PubChem BioAssay (NCI)
About 79,000 compounds went through this panel and 15% of them were active in at least one assay; those are over-represented in the sample as a whole. Calls of active or inactive are those of the source. No stated cut-off is given here; in the data, active means growth inhibition above about 70%; inactive means the rest.

What was measured:
[1] = NCI Yeast Anticancer Drug Screen. Data for the rad52 strain (AID 147);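 further: 0% = growth of vehicle-treated control cultures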; settings: S. cerevisiae rad52 mutant growth inhibition, hits give high values
Outline: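 Measured: yeast growth inhibition. System: strain with a defined DNA damage repair alteration. Reference: vehicle-treated control cultures.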

[2] = NCI Yeast Anticancer Drug Screen. Data for the wt1 strain (AID 149);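 further: 0% = growth of vehicle-treated wt1 cultures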; settings: S. cerevisiae wt1 strain (SPY 50644) growth inhibition, hits give high values
Outline: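 wt1 yeast, compound-treated; % growth inhibition vs vehicle control.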

[3] = NCI Yeast Anticancer Drug Screen. Data for the rad50EPP+ strain (AID 151);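 further: 0% = growth of vehicle-treated control cultures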; settings: S. cerevisiae rad50 mutant strain, hits give high values
Outline: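 One strain with a rad50 alteration (rad50EPP+) was compound-treated, its growth then compared to that of vehicle controls.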

[4] = NCI Yeast Anticancer Drug Screen. Data for the rad50 strain (AID 155);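 further: 0% = growth of vehicle-only cultures of the same strain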; settings: S. cerevisiae rad50 strain growth inhibition, hits give high values
Outline: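 Genetically altered yeast (DNA repair pathway); compound treatment; growth inhibition vs vehicle ctrl.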

[5] = NCI Yeast Anticancer Drug Screen. Data for the mec2-1 strain (AID 157); settings: S. cerevisiae mec2-1 strain, hits give high values
Outline: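 Test agents were screened against the mec2-1 yeast strain, with defined DNA repair or cell cycle alteration. Growth was scored as inhibition against vehicle-only controls.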

[6] = NCI Yeast Anticancer Drug Screen. Data for the rad14 strain (AID 159);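 further: 0% = growth of vehicle-treated control cultures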; settings: S. cerevisiae rad14 strain growth inhibition, hits give high values
Outline: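 Test compounds were applied to a repair-deficient yeast strain. Its growth was then compared with that of cultures given vehicle alone, and inhibition was expressed relative to those controls.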

[7] = NCI Yeast Anticancer Drug Screen. Data for the sgs1 mgt1 strain (AID 161);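 further: 0% = growth of cultures given vehicle only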; settings: S. cerevisiae sgs1 mgt1 strain, hits give high values
Outline: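 Test agents were incubated with a DNA-repair-mutant yeast strain. Growth was then read and compared against vehicle-treated controls.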

[8] = NCI Yeast Anticancer Drug Screen. Data for the CLN2oe strain (AID 163);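 further: 0% = growth of vehicle-only control cultures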; settings: S. cerevisiae CLN2oe strain, hits give high values
Outline: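 Here, growth inhibition in a cell-cycle-altered yeast strain after compound exposure was quantified against vehicle control growth.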

[9] = NCI Yeast Anticancer Drug Screen. Data for the cln2 rad14 strain (AID 165);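 further: 0% = growth equal to vehicle treated cultures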; settings: S. cerevisiae cln2 rad14 strain, hits give high values
Outline: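 Growth of compound-exposed yeast (cln2 rad14 genotype) measured and expressed as inhibition relative to vehicle.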

[10] = NCI Yeast Anticancer Drug Screen. Data for the bub3 strain (AID 167); settings: S. cerevisiae bub3 mutant strain, hits give high values
Outline: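 Yeast carrying a defined mutation is treated with each compound, and growth is compared with that of vehicle-exposed cells to give inhibition.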

[11] = NCI Yeast Anticancer Drug Screen. Data for the wt2 strain (AID 169);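 further: 0% = growth of vehicle-treated yeast cultures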; settings: S. cerevisiae wt2 strain growth inhibition, hits give high values
Outline: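 Genetically defined yeast strains from a DNA-repair/cell-cycle panel were used. Compound-exposed yeast growth was measured, and the inhibition was calculated relative to vehicle treatment.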

[12] = NCI Yeast Anticancer Drug Screen. Data for the mlh1 strain (AID 171);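 further: 0% = growth of vehicle-treated control cultures of the same strain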; settings: S. cerevisiae mlh1 strain growth inhibition, hits give high values
Outline: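 Here the genetically defined yeast mutant is grown with each compound, and the extent to which its growth falls below that of vehicle-exposed cells is reported.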

[13] = NCI Yeast Anticancer Drug Screen. Data for the sgs1 strain (AID 173);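 further: 0% = growth of vehicle-only control cultures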; settings: S. cerevisiae sgs1 mutant, hits give high values
Outline: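 Relative growth inhibition, referenced to vehicle, was determined in a yeast strain with a defined alteration affecting DNA damage repair or cell cycle control after compound exposure.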

[14] = NCI Yeast Anticancer Drug Screen. Data for the mlh1 rad18 strain (AID 175); settings: S. cerevisiae mlh1 rad18 strain growth inhibition, hits give high values
Outline: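 In this whole-cell yeast screen, a strain with altered DNA damage repair is challenged with compound, and its growth is measured against matched vehicle-treated controls.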

[15] = NCI Yeast Anticancer Drug Screen. Data for the rad18 strain (AID 177); settings: S. cerevisiae rad18 mutant growth inhibition, hits give high values
Outline: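 Screen uses a yeast strain with a defined lesion in DNA damage repair; compound effect is read as loss of growth compared to untreated vehicle cultures.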

[16] = at 5.0 µM (retest, dose inferred, filed as 0.5)
[17] = at 50.0 µM (retest, dose inferred, filed as 5.0)

Measured: growth inhibition

CCOC(=O)CNC(=O)c1[nH]cnc1/N=N/N(C)C
active: [1]; at 100.0 µM 98% | [2]; at 100.0 µM 98% | [4]; at 50.0 µM 89.6% | [4]; at 100.0 µM 97% | [5]; at 50.0 µM 90.3% | [5]; at 100.0 µM 98% | [6]; at 100.0 µM 97% | [7]; at 50.0 µM 89.5% | [8]; at 100.0 µM 98% | [9]; at 50.0 µM 90.5% | [10]; [17] 96% | [10]; at 50.0 µM 91.4% | [10]; at 100.0 µM 98% | [11]; at 100.0 µM 97% | [12]; at 100.0 µM 98% | [13]; at 100.0 µM 98% | [14]; at 50.0 µM 71.5% | [15]; at 100.0 µM 98%
inactive: [1]; at 1.2 µM -12% | [1]; at 3.7 µM -11% | [1]; at 11.0 µM -12% | [1]; at 33.0 µM 6% | [2]; at 1.2 µM 8% | [2]; at 3.7 µM 9% | [2]; at 11.0 µM 12% | [2]; at 33.0 µM 12% | [3]; at 1.2 µM -23% | [3]; at 3.7 µM -21% | [3]; at 11.0 µM -21% | [3]; at 33.0 µM -30% | [3]; at 100.0 µM -13% | [4]; at 1.2 µM -5% | [4]; at 3.7 µM 4% | [4]; [16] -10% | [4]; at 11.0 µM 2% | [4]; at 33.0 µM 5% | [4]; [17] 7% | [5]; at 1.2 µM -8% | [5]; at 3.7 µM -10% | [5]; [16] -7% | [5]; at 11.0 µM -8% | [5]; at 33.0 µM -6% | [5]; [17] -17% | [6]; at 1.2 µM 2% | [6]; at 3.7 µM 2% | [6]; at 11.0 µM 1% | [6]; at 33.0 µM 1% | [7]; [16] -12% | [7]; [17] -7% | [8]; at 1.2 µM 26% | [8]; at 3.7 µM 23% | [8]; at 11.0 µM 17% | [8]; at 33.0 µM 44% | [9]; [16] -1% | [9]; [17] 35% | [10]; at 1.2 µM 22% | [10]; at 3.7 µM 31% | [10]; [16] 3% | [10]; at 11.0 µM 29% | [10]; at 33.0 µM 62% | [11]; at 1.2 µM -2% | [11]; at 3.7 µM 1% | [11]; at 11.0 µM 0% | [11]; at 33.0 µM 1% | [12]; at 1.2 µM 13% | [12]; at 3.7 µM 5% | [12]; at 11.0 µM 4% | [12]; at 33.0 µM 2% | [13]; at 1.2 µM 10% | [13]; at 3.7 µM 1% | [13]; at 11.0 µM -2% | [13]; at 33.0 µM 9% | [14]; [16] -30% | [14]; [17] 59% | [15]; at 1.2 µM 0% | [15]; at 3.7 µM -11% | [15]; at 11.0 µM -13% | [15]; at 33.0 µM -3%

Cc1cccc(/C=N/NC(=S)N(C)CCc2ccccn2)n1
active: [1]; at 1.2 µM 96% | [1]; at 3.7 µM 98% | [1]; at 11.0 µM 98% | [1]; at 33.0 µM 99% | [1]; at 100.0 µM 99% | [2]; at 1.2 µM 90% | [2]; at 3.7 µM 94% | [2]; at 11.0 µM 98% | [2]; at 33.0 µM 99% | [2]; at 100.0 µM 99% | [3]; at 33.0 µM 84% | [3]; at 100.0 µM 90% | [4]; at 1.2 µM 91% | [4]; at 3.7 µM 94% | [4]; at 11.0 µM 96% | [4]; at 33.0 µM 98% | [4]; [17] 99% | [4]; at 50.0 µM 78.6% | [4]; at 100.0 µM 98% | [5]; at 1.2 µM 94% | [5]; at 3.7 µM 97% | [5]; [16] 81% | [5]; at 11.0 µM 98% | [5]; at 33.0 µM 99% | [5]; [17] 97% | [5]; at 50.0 µM 86.7% | [5]; at 100.0 µM 99% | [6]; at 1.2 µM 95% | [6]; at 3.7 µM 97% | [6]; at 11.0 µM 99% | [6]; at 33.0 µM 99% | [6]; at 100.0 µM 99% | [7]; [17] 97% | [7]; at 50.0 µM 91.3% | [8]; at 1.2 µM 81% | [8]; at 3.7 µM 92% | [8]; at 11.0 µM 97% | [8]; at 33.0 µM 98% | [8]; at 100.0 µM 98% | [9]; [17] 97% | [9]; at 50.0 µM 90.7% | [10]; at 3.7 µM 91% | [10]; at 11.0 µM 97% | [10]; at 33.0 µM 98% | [10]; [17] 99% | [10]; at 50.0 µM 91% | [10]; at 100.0 µM 98% | [11]; at 1.2 µM 89% | [11]; at 3.7 µM 93% | [11]; at 11.0 µM 97% | [11]; at 33.0 µM 98% | [11]; at 100.0 µM 99% | [12]; at 1.2 µM 91% | [12]; at 3.7 µM 95% | [12]; at 11.0 µM 98% | [12]; at 33.0 µM 98% | [12]; at 100.0 µM 99% | [13]; at 1.2 µM 97% | [13]; at 3.7 µM 98% | [13]; at 11.0 µM 99% | [13]; at 33.0 µM 99% | [13]; at 100.0 µM 98% | [14]; [17] 99% | [14]; at 50.0 µM 92.1% | [15]; at 1.2 µM 92% | [15]; at 3.7 µM 96% | [15]; at 11.0 µM 98% | [15]; at 33.0 µM 98% | [15]; at 100.0 µM 98%
inactive: [3]; at 1.2 µM -23% | [3]; at 3.7 µM -11% | [3]; at 11.0 µM 54% | [4]; [16] 16% | [7]; [16] 44% | [9]; [16] 9% | [10]; at 1.2 µM 56% | [10]; [16] 56% | [14]; [16] 61%
